# Results from PubChem BioAssay (EPA / NIEHS).
# “And” between values parts separate entries of the source, which are not always exact repeats. Equal values may be shown once. Where a structure was tested more than once in an assay, its records may differ in their call. The source made the active and inactive calls. The calls were made as follows: active = hit-call score of the fitted dose curve at least 0.9, where 1 is the maximum; inactive = score below 0.9.
# Read-out: Monocyte Chemoattractant Protein-1 (MCP1), CCL2 (gene 6347)
# Test: BSK_IMphg_MCP1: BioMAP Diversity Plus: IMphg Assay for Monocyte Chemoattractant Protein-1 (MCP1) Biomarker Activity (AID 2284253)
# Conditions: primary human endothelial cells with macrophages
# Outline: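 ELISA readout of MCP-1 at 24 hours in IMphg co-cultures of venular endothelial cells and macrophages, normalised to DMSO; parallel cultures stained with sulforhodamine B for overt cytotoxicity.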
SMILES,outcome,AC50
O=C(O)C(F)(F)C(F)(F)C(F)(F)C(F)(F)C(F)(F)C(F)(F)C(F)(F)C(F)(F)C(F)(F)C(F)(F)C(F)(F)C(F)(F)F,inactive,
FC1CC(F)(F)C(F)(F)C1(F)F (stereo not given),inactive,
O=C(O)C(F)(F)C(F)(F)C(F)F,inactive,
O=C(O)C(F)(F)C(F)(F)OC(F)(F)F,inactive,
O=C(O)C(F)(F)C(F)(F)C(F)(F)C(F)(F)C(F)(F)C(F)(F)C(F)(F)C(F)(F)C(F)(F)C(F)F,,49.5 µM (active) and 48.9 µM (active)
OCCCC(F)(F)C(F)(F)C(F)(F)C(F)(F)C(F)(F)C(F)(F)C(F)(F)F,,52 µM (active) and 24.2 µM (active)
NC(=O)C(F)(F)C(F)(F)C(F)(F)C(F)(F)F,inactive,
Cc1ccc(S(=O)(=O)OCC(F)(F)C(F)(F)C(F)(F)C(F)(F)C(F)(F)C(F)F)cc1,inactive,
FC(F)(F)C(F)(F)C(F)(F)N(C(F)(F)C(F)(F)C(F)(F)F)C(F)(F)C(F)(F)C(F)(F)F,inactive,
FC(F)(F)C(F)(F)C(F)(F)C(F)(F)C(F)(F)C(F)(F)C(F)(F)I,inactive,
O=C(O)C(F)(F)C(F)(F)C(F)(F)C(F)(F)C(F)(F)C(F)(F)C(F)(F)C(F)(F)C(F)(F)C(F)(F)C(F)(F)C(F)(F)C(F)(F)F,inactive,
CCO[Si](CCC(F)(F)C(F)(F)C(F)(F)C(F)(F)C(F)(F)C(F)(F)F)(OCC)OCC,inactive,
OCC(F)(F)C(F)(F)C(F)(F)C(F)F,inactive,
OCCCC(F)(F)C(F)(F)C(F)(F)F,inactive,
FC(F)(Br)C(F)(F)C(F)(F)C(F)(F)C(F)(F)C(F)(F)Br,inactive,
COC(=O)CCC(F)(F)C(F)(F)C(F)(F)C(F)(F)F,inactive,
FC(F)(I)C(F)(F)C(F)(F)C(F)(F)I,inactive,
C=C(C)C(=O)OCC(F)(F)C(F)(F)C(F)(F)F,inactive,

SMILES,outcome,AC50
O=C(O)C(F)(F)C(F)(F)F,inactive,
N=C(N)C(F)(F)C(F)(F)C(F)(F)C(F)(F)C(F)(F)C(F)(F)C(F)(F)F,inactive,
FC(F)(F)C(F)(F)C(F)(F)C(F)(F)C(F)(F)C(F)(F)C(F)(F)C(F)(F)CCS,inactive,
O=C(O)C=C(C(F)(F)F)C(F)(F)F,inactive,42.6 µM (active)
FC(F)(F)C(F)(F)C(F)(F)CI,inactive,
CC(C)(C)C(=O)CC(=O)C(F)(F)C(F)(F)C(F)(F)F,inactive,
FC(F)(F)C(F)(F)C(F)(F)C(F)(F)C(F)(F)C(F)(F)C(F)(F)Br,inactive,
FC(F)(F)C(F)(F)C(F)(F)C(F)(F)C(F)(F)CCI,inactive,
O=C(O)C(F)(F)C(F)(F)C(F)(F)C(F)(F)C(F)(F)C(F)(F)C(F)(F)C(F)(F)Cl,,48.6 µM (active)
O=P(O)(O)OCCC(F)(F)C(F)(F)C(F)(F)C(F)(F)C(F)(F)C(F)(F)F,inactive,
FC(F)(F)C(F)(F)C(F)(F)C(F)(F)C(F)(F)C(F)(F)CCS,inactive,
FC(F)(F)C(F)(F)C(F)(F)C(F)(F)CCI,inactive,
C=CC(F)(F)C(F)(F)C(F)(F)C(F)(F)C(F)(F)C(F)(F)C(F)(F)C(F)(F)C=C,inactive,
CCCCCCCCC(F)(F)C(F)(F)C(F)(F)C(F)(F)C(F)(F)C(F)(F)F,inactive,
C=C(C)C(=O)OCC(F)(F)C(F)(F)C(F)(F)C(F)(F)C(F)(F)C(F)(F)C(F)(F)F,inactive,
O=C(Cl)C(F)(F)C(F)(F)C(F)(F)C(F)(F)C(F)(F)C(F)(F)C(F)(F)C(F)(F)F,inactive,51.4 µM (active)
OCC(F)(F)C(F)(F)C(F)(F)F,inactive,

# Read-out: Interleukin-8 (IL8), CXCL8 (gene 3576)
# Test: BSK_KF3CT_IL8: BioMAP Diversity Plus: KF3CT Assay for Interleukin-8 (IL8) Biomarker Activity (AID 2284254)
# Conditions: primary human keratinocytes with fibroblasts
# Outline: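 IL-8 read-out: ELISA, 24 h post-dose, human skin primary co-culture (keratinocytes + foreskin fibroblasts). DMSO = baseline; positive-direction fit.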
SMILES,outcome,AC50
O=C(O)C(F)(F)C(F)(F)C(F)(F)C(F)(F)C(F)(F)C(F)(F)C(F)(F)C(F)(F)C(F)(F)C(F)(F)C(F)(F)C(F)(F)F,inactive,
FC1CC(F)(F)C(F)(F)C1(F)F (stereo not given),inactive,
O=C(O)C(F)(F)C(F)(F)C(F)F,inactive,
O=C(O)C(F)(F)C(F)(F)OC(F)(F)F,inactive,
O=C(O)C(F)(F)C(F)(F)C(F)(F)C(F)(F)C(F)(F)C(F)(F)C(F)(F)C(F)(F)C(F)(F)C(F)F,inactive,
OCCCC(F)(F)C(F)(F)C(F)(F)C(F)(F)C(F)(F)C(F)(F)C(F)(F)F,,49.3 µM (active) and 46.4 µM (active)
NC(=O)C(F)(F)C(F)(F)C(F)(F)C(F)(F)F,inactive,
Cc1ccc(S(=O)(=O)OCC(F)(F)C(F)(F)C(F)(F)C(F)(F)C(F)(F)C(F)F)cc1,inactive,
FC(F)(F)C(F)(F)C(F)(F)N(C(F)(F)C(F)(F)C(F)(F)F)C(F)(F)C(F)(F)C(F)(F)F,inactive,
FC(F)(F)C(F)(F)C(F)(F)C(F)(F)C(F)(F)C(F)(F)C(F)(F)I,inactive,
O=C(O)C(F)(F)C(F)(F)C(F)(F)C(F)(F)C(F)(F)C(F)(F)C(F)(F)C(F)(F)C(F)(F)C(F)(F)C(F)(F)C(F)(F)C(F)(F)F,inactive,
CCO[Si](CCC(F)(F)C(F)(F)C(F)(F)C(F)(F)C(F)(F)C(F)(F)F)(OCC)OCC,inactive,
OCC(F)(F)C(F)(F)C(F)(F)C(F)F,inactive,
OCCCC(F)(F)C(F)(F)C(F)(F)F,inactive,
FC(F)(Br)C(F)(F)C(F)(F)C(F)(F)C(F)(F)C(F)(F)Br,inactive,30 µM (active)
COC(=O)CCC(F)(F)C(F)(F)C(F)(F)C(F)(F)F,inactive,
FC(F)(I)C(F)(F)C(F)(F)C(F)(F)I,inactive,45.8 µM (active) and 47.4 µM (active)
C=C(C)C(=O)OCC(F)(F)C(F)(F)C(F)(F)F,inactive,

SMILES,outcome,AC50
O=C(O)C(F)(F)C(F)(F)F,inactive,
N=C(N)C(F)(F)C(F)(F)C(F)(F)C(F)(F)C(F)(F)C(F)(F)C(F)(F)F,inactive,
FC(F)(F)C(F)(F)C(F)(F)C(F)(F)C(F)(F)C(F)(F)C(F)(F)C(F)(F)CCS,inactive,
O=C(O)C=C(C(F)(F)F)C(F)(F)F,inactive,
FC(F)(F)C(F)(F)C(F)(F)CI,inactive,
CC(C)(C)C(=O)CC(=O)C(F)(F)C(F)(F)C(F)(F)F,inactive,
FC(F)(F)C(F)(F)C(F)(F)C(F)(F)C(F)(F)C(F)(F)C(F)(F)Br,inactive,
FC(F)(F)C(F)(F)C(F)(F)C(F)(F)C(F)(F)CCI,inactive,
O=C(O)C(F)(F)C(F)(F)C(F)(F)C(F)(F)C(F)(F)C(F)(F)C(F)(F)C(F)(F)Cl,,55.2 µM (active) and 45.8 µM (active)
O=P(O)(O)OCCC(F)(F)C(F)(F)C(F)(F)C(F)(F)C(F)(F)C(F)(F)F,inactive,
FC(F)(F)C(F)(F)C(F)(F)C(F)(F)C(F)(F)C(F)(F)CCS,inactive,
FC(F)(F)C(F)(F)C(F)(F)C(F)(F)CCI,inactive,
C=CC(F)(F)C(F)(F)C(F)(F)C(F)(F)C(F)(F)C(F)(F)C(F)(F)C(F)(F)C=C,inactive,
CCCCCCCCC(F)(F)C(F)(F)C(F)(F)C(F)(F)C(F)(F)C(F)(F)F,inactive,
C=C(C)C(=O)OCC(F)(F)C(F)(F)C(F)(F)C(F)(F)C(F)(F)C(F)(F)C(F)(F)F,inactive,
O=C(Cl)C(F)(F)C(F)(F)C(F)(F)C(F)(F)C(F)(F)C(F)(F)C(F)(F)C(F)(F)F,inactive,30 µM (active)
OCC(F)(F)C(F)(F)C(F)(F)F,inactive,
